CtBP-E1A blk = inhibitors of CtBP/E1A interaction; activity change, % (test concentration not listed); 340,000 compounds, 0.49% hits; AlphaScreen GST-E1A/His-CtBP binding, 1536-well; hits give low values; AID 651724; in the data active = activity change below about -65%; inconclusive = mostly about -30% to -63%
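AlphaScreen with 125 nM GST-E1A and 125 nM His-CtBP (5X stocks) in Tris pH 8.0, 300 mM NaCl, BSA, Tween 20, TCEP. Compounds preincubated 2 h at 37 deg C, then glutathione donor/nickel acceptor beads added for 1 h at 37 deg C in dark.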
G9a block = blocks human histone lysine methyltransferase G9a. G9a H3K9 monomethylation, AlphaScreen, 2 h. 350,000 compounds, 8.8% hits. Potency, µM (highest dose often 102 µM), hits mostly inhibitors; also: nearly all actives have a fitted effect of over 75% in size
Target sequence (Q96KQ7 913-1193 limits assumed): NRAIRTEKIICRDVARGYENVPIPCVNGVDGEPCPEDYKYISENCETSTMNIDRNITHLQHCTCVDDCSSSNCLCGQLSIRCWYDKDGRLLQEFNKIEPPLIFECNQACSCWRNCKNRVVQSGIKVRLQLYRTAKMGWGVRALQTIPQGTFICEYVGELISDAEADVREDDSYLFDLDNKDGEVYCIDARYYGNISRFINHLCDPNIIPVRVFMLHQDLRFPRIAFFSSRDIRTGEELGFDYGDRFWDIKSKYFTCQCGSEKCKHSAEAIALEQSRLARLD
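Methyltransferase reactions run at room temperature for 2 h (20 nM enzyme, 500 nM biotin-H3K9 peptide, 20 uM SAM) after a 15 min compound preincubation; product detected by AlphaScreen beads and anti-H3K9me1 antibody.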
HP1b binding inh = inhibitors of HP1-beta chromodomain binding to methylated histone tails. P83916. AlphaScreen HP1-beta / biotin-H3K9me3 peptide binding. Potency, µM (highest dose often 114 µM), usual class: inhibitors. 390,000 compounds, 0.56% hits. AID 540317; also: nearly all actives have a fitted effect of over 70% in size
Target sequence (P83916 whole entry, looked up): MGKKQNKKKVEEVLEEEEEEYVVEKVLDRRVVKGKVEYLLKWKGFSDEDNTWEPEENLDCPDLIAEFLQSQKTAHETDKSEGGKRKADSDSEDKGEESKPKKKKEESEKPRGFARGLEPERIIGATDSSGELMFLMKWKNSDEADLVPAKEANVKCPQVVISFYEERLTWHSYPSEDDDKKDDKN
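AlphaScreen: HP1-beta (50 nM) preformed 30 min with biotin-H3(1-18)K9me3 peptide (50 nM) in PBS pH 7.4, 0.01% Tween-20. Compound added for 30 min at RT, then streptavidin donor/nickel chelate acceptor beads (10 ug/mL) for 30 min.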
BAZ2B inh = inhibitors of human BAZ2B bromodomain | Q9UIF8 | AlphaScreen BAZ2B-H3K14Ac peptide displacement | Potency, µM (highest dose often 114 µM), hits mostly inhibitors | 360,000 compounds, 4.4% hits; also: nearly all actives have a fitted effect of over 60% in size
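BAZ2B (50 nM) with biotin-H3(5-23)K14Ac peptide (50 nM) in PBS pH 7.4, 0.01% Tween-20, preformed 30 min, then compound 30 min at room temperature; top concentration 110uM. AlphaScreen streptavidin donor/nickel chelate acceptor beads (10 ug/mL final), 20 min dark, signal read.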
Six1-Eya2 inh = blocks human Six1 binding to Eya2; AlphaScreen GST-Six1/His-Eya2 binding, biochemical; hits give low values; activity change, % (test concentration not listed); 360,000 compounds, 0.56% hits; AID 651725; in the data active = activity change below about -65%; inconclusive = mostly about -30% to -63%
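Homogeneous AlphaScreen proximity assay pairing GST-Six1 with His-tagged Eya2 (added as 5X mix: 250 nM and 500 nM) in 50 mM Tris pH 8.0, 300 mM NaCl, 1 mM TCEP. Glutathione donor and nickel acceptor beads; 1 h, 37 °C, dark.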
JMJD2A Tudor inh = inhibitors of human JMJD2A Tudor domain | O75164 | AlphaScreen JMJD2A-Tudor / H3K4me3 peptide binding | Potency, µM (titrated, usually from 114 µM), hits mostly inhibitors | 390,000 compounds, 4.4% hits | AID 504339; also: nearly all actives have a fitted effect of over 50% in size
A number is an active result; n = inactive; u = inconclusive; x = no result shown; [ ] = remark or other dose. Hits are enriched below; roughly 10% of the tested compounds scored in any of these assays. Unless noted, calls follow the shape of the dose curve; as a rule, active = well fitted inhibition curve with a large enough effect; inconclusive = small, poorly fitted or top-dose-only effect; inactive = no such curve, though single readings can be large or run the other way.

SMILES | CtBP-E1A blk | G9a block | HP1b binding inh | BAZ2B inh | Six1-Eya2 inh | JMJD2A Tudor inh
Cc1nn(-c2ccccc2)c(OC(=O)C(C)(C)C)c1Sc1ccccc1 | x | 4µM | n | n | x | u
O=C(Nc1ccc(F)cc1F)c1noc2c1CCC2 | n | u | u | 56.2µM | n | 79.4µM
CCN(C(=O)Cc1c(C(=O)O)c(C)cn1C)c1cccc(Cl)c1 | x | n | n | n | x | n
Cc1c(C(=O)NC2CCN(Cc3ccccc3)C2)oc2ccc(Br)cc12 (stereo not drawn) | n | 35µM | n | u | n | u
COCc1cc(C)nc2sc(C(=O)Nc3cc(C)ccc3F)c(N)c12 | x | n | n | n | x | n
CCC(=O)N1CCc2cc(Br)cc(S(=O)(=O)CCC(=O)NCc3ccc(C)cc3)c21 | x | n | n | n | x | n
Cc1nnc(SCC(=O)Nc2ccc3c(c2)OCCO3)s1 | n | n | n | n | n | n
CC(C)NC(=O)CCCN1C(=O)CCn2nc(-c3cccn3C)cc21 | x | n | n | n | x | n
CCn1c(CCCOc2ccc(Cl)cc2Cl)n[nH]c1=S | n | u | n | n | n | n
CCOc1ccc(-n2c(SCC(=O)N3CCCc4ccccc43)nc3c([nH]c4ccccc43)c2=O)cc1 | x | n | n | n | x | u
Cc1ccc(NC(=O)CNCC2CCCCC2)cc1S(=O)(=O)N(C)C | x | u | n | u | n | 22.4µM
COc1ccc(N2CCN(C(=O)COCc3cc(-c4ccc5c(c4)OCO5)on3)CC2)cc1 | n | 14.1µM | n | u | n | n
CN1CCc2c(sc(NC(=O)Cc3ccc(F)cc3)c2C(N)=O)C1 | x | n | n | n | n | n
CCOc1cccc(=O)c2c(C)n(-c3ccc(C(=O)O)cc3)c(C)c12 | n | x | u | 50µM | n | u
O=C1c2ccccc2NC(c2cccc(F)c2)N1Cc1ccco1 (stereo not drawn) | n | u | n | 56µM | n | n
C=C(C)CC(Nc1ccc(OC)cc1)c1ccco1 (stereo not drawn) | n | u | n | 50.1µM | n | n
CN(C)S(=O)(=O)c1ccc2c(c1)C(=O)c1cc(S(=O)(=O)N(C)C)ccc1CC2 | x | n[0.501 µM] | n | n | x | n
O=C(NCCCN1CCCCCC1)c1ccc2c(c1)sc1nc(-c3ccccc3)cn12 | x | n | n | n | x | n
Cc1ccc(S(=O)(=O)N2CCN(S(=O)(=O)c3ccccc3)C2c2ccc(N(C)C)cc2)cc1 (stereo not drawn) | n | 8.9µM | n | u | n | u
N#Cc1ccccc1NC(=O)CSc1ccc([N+](=O)[O-])cn1 | n | 50µM | n | n | n | n
Cc1ccc(N=Nc2c(C)[nH][nH]c2=O)c(C)c1 | n | u | n | u | n | u
Cc1cc(NC(=O)CSc2nnc3ccc(-c4ccc(F)cc4)nn23)no1 | n | 50µM | n | n | n | n
COc1cc(NC(=O)c2ccc(-n3cnc4cccnc43)cc2)cc(OC)c1 | x | n | n | n | x | n
Cc1c(C(=O)N(Cc2ccc(N(C)C)cc2)CC2CCCO2)oc2ccc(Cl)cc12 (stereo not drawn) | x | 11µM | u | 10µM | x | 13µM
CCCCn1c(=O)c2oc3ccccc3c2n(CC(=O)Nc2cccc(Cl)c2)c1=O | x | n | n | n | x | n
O=C(Nc1nnc2n1CCS2)c1ccc(Br)o1 | u | 1.8µM | n | 20µM | u | 20µM

Assay outcomes: PubChem BioAssay, National Center for Advancing Translational Sciences (NCATS)
